Source: PubChem BioAssay (National Center for Advancing Translational Sciences (NCATS))
NS1 function inh: inhibitors of influenza NS1 protein function; Potency, µM (series often up to 46.1 µM), for the others: at the top dose activity, positive = more growth; 0.4% of 270,000 active; calls by dose curve; also: actives are rising curves; nearly all actives have a fitted effect of over 50% in size
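A cell-based growth assay was used: compounds that relieve NS1-induced slow growth of budding yeast raise OD600. Assay medium was yeast nitrogen base with ammonium sulphate and -URA supplement, pH 6.0, with 2% galactose.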
FBPA Giardia inh: blocks Giardia fructose-bisphosphate aldolase activity; A8B2U2; 0.71% of 290,000 active; Potency, µM (doses to about 59.6 µM), for the others: at the top dose activity, negative = inhibition, usual class: inhibitors; purified Giardia FBPA; AID 2451; also: % is scaled to controls: 0 for no effect and ±100 for the full control effect; nearly all actives have a fitted effect of over 55% in size
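Giardia FBPA (40 nM reagent) was preincubated 10 min at RT with compound (up to 57.5 uM final), then substrate plus GAPDH/TPI/NAD/arsenate coupling system with diaphorase/resazurin was added; resorufin fluorescence (525/598 nm) was read after 20 min.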
AmpC inh detg: inhibitors of E. coli AmpC beta-lactamase with detergent; AmpC hydrolysis of nitrocefin, absorbance 480 nm, 0.01% Triton; Potency, µM (highest dose often 114 µM), for the others: at the top dose activity change, negative = inhibition, hits mostly inhibitors; 0.041% of 370,000 active;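 also: 0% = no-compound wells and -100% = no-enzyme wells; nearly all actives have a fitted effect of over 25% in size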
Target sequence (P00811 whole entry, looked up): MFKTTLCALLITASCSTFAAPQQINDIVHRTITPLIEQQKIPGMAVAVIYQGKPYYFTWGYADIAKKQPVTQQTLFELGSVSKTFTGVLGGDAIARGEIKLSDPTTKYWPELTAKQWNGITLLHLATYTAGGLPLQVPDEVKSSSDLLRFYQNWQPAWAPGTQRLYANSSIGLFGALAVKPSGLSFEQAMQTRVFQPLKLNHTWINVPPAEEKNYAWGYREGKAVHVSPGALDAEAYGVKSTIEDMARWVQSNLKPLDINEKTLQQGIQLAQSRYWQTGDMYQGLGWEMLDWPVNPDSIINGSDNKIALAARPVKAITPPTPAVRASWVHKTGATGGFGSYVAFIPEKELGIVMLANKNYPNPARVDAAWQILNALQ
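20 mM phosphate pH 7.0 + 0.01% (detergent screen) or 0.0001% Triton X-100; 5.3 nM AmpC reagent; cpd preinc 15 min RT; nitrocefin (800 uM stock) to start; A480 q20 s × 4 min; Activity was normalised to no-enzyme and no-compound control wells.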
SARS PLpro yeast: inhibitors of SARS-CoV papain-like protease in yeast | S. cerevisiae expressing SARS-CoV PLpro, growth rescue | Potency, µM (highest dose often 32.9 µM), without a hit: top-dose activity, positive = growth rescue, hits mostly activators | 0.19% of 330,000 active | AID 485353; calls by dose curve; also: 0% is about no effect; nearly all actives have a fitted effect of over 55% in size
AmpC inh no detg: blocks E. coli AmpC beta-lactamase in detergent-free assay; AmpC nitrocefin hydrolysis, absorbance 480 nm, 0.0001% Triton; 0.52% of 330,000 active; P00811; AID 485341; Potency, µM (top dose mostly 57.1 µM), without a hit: top-dose activity change, negative = inhibition, hits mostly inhibitors;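 also: plate controls were no compound for no effect and no enzyme for full effect; nearly all actives have a fitted effect of over 20% in size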
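20 mM phosphate pH 7.0 + 0.01% (detergent screen) or 0.0001% Triton X-100; 5.3 nM AmpC reagent; cpd preinc 15 min RT; nitrocefin (800 uM stock) to start; A480 q20 s × 4 min; Activity was normalised to no-enzyme and no-compound control wells.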
An asterisk follows results filed as active; ? = inconclusive; / = not tested or not shown. The list is not random: actives were taken first. Their share in the collection is about 1.4%. Unless noted, calls follow the shape of the dose curve; as a rule, active = well fitted curve in the direction sought with a large enough effect; inconclusive = small, poorly fitted or top-dose-only effect, or another doubt; inactive = no such curve, though single readings can be large; an effect the other way counts as inactive or inconclusive. Potency is read from the fitted curve at half-maximal effect.

SMILES	NS1 function inh	FBPA Giardia inh	AmpC inh detg	SARS PLpro yeast	AmpC inh no detg
COc1ccc(C(C)=O)cc1CSc1ncccn1	3%	0%	0%	1%	-16%
Cc1ccc(NC(=S)NNC(=O)C2CC2c2ccc(C)cc2)cc1 (stereo not given)	-6%	12%	?	?	-28%
Cc1cnn(-c2cc(N/N=C/c3ccc(F)cc3)ncn2)c1	-4%	3%	?	0%	-7%
COc1cc(/C=N/NC(N)=O)ccc1OC(=O)c1ccc(C)cc1	2%	4%	1%	0%	16%
Cc1ccc(Cl)cc1N1CCN(C(=O)CSc2ccsc2[N+](=O)[O-])CC1	3%	0%	-5%	14%	-56%
CC(=O)c1ccc(OCCCC(=O)Nc2ccc(S(=O)(=O)N3CCOCC3)cc2)cc1	/	/	-13%	11µM*	0%
CC(C)NC(=O)c1ccccc1NC(=O)/C=C/c1cccc([N+](=O)[O-])c1	1%	2%	?	21%	-13%
O=C(CCC(=O)OCC(=O)c1ccccc1)Nc1cccc(Cl)c1	-15%	2%	-12%	-4%	-11%
Oc1c(CN2CCCCC2)cc(COCc2ccccc2)c2cccnc12	-84%	5%	?	5%	2%
O=C(C1=C(O)C(=O)N(CCN2CCOCC2)C1c1cccnc1)c1cc2ccccc2o1 (stereo not given)	10%	-1%	-8%	6%	-4%
O=C(Nc1ccc(-c2cn3ccsc3n2)cc1)C1COc2ccccc2O1 (stereo not given)	-18%	2%	?	-5%	16µM*
O=C1C=C(NCc2ccccc2)c2ccccc2C1=O	-66%	1.3µM*	-2%	-4%	-42%
Cc1ccc(S(=O)(=O)N2CCN(Cc3cc4c(cc3Br)OCCO4)CC2)cc1	/	/	3%	4%	-23%
Cc1nc(C#N)c(N/N=C/c2c(F)cccc2Cl)o1	-33%	-8%	0%	11µM*	-28%
Cc1cccc(N2CCN(C(=O)C(Cc3ccccc3)n3cccc3)CC2)c1C (stereo not given)	1%	1%	?	-17%	1µM*
CCOc1ccccc1NC(=O)CCS(=O)(=O)c1cccs1	4%	-12%	?	-3%	-17%
CCOC(=O)/C(=N/Nc1ccc(OC)cc1)N1CCCc2ccccc21	-52%	16µM*	-9%	-2%	-2%
COc1ccccc1-c1cn[nH]c1-c1ccc(OCc2ccc(F)cc2)cc1O	9%	-7%	4%	-18%	7.1µM*
Cc1ccc(C(=O)O)cc1-c1ccc(/C=C2\SC(=O)N(CC(=O)Nc3ccccc3)C2=O)o1	17%	-6%	56µM*	-1%	-28%
CN(C)c1ccc(/C=N/NC(=S)NCc2ccccc2)cc1	23%	-2%	?	9%	-54%
COc1cc(C(=O)NCc2cccc3ccccc23)ccc1OCc1ccccc1	26%	1%	-10%	1%	-1%
O=C1C=CC2=C3c4cc(O)c(O)cc4CC3(O)COC2=C1O (stereo not given)	/	11µM*	/	/	/
Cc1cc(O)c(C(=O)/C=C/c2ccc(Cl)cc2)c(=O)o1	14%	-8%	-1%	-2%	25µM*
CCC(C)NC(=O)Cn1ccc2cc(S(=O)(=O)N3CCCCC3)ccc21 (stereo not given)	/	/	10%	/	/
COc1ccc(C(=O)N/N=C/c2c[nH]c3ccccc23)cc1	2%	25%	2%	2%	-26%
CC[N+](CC)(CC)C/C=C/CN1CCCCC1	-1%	0%	2%	26%	-15%
